# PubChem BioAssay AID1069 (NMMLSC, 2008)
# Calls of active or inactive are those of the source.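 Rule for the calls: active = high combined rank on largest and smallest cell-count-weighted shift across three tests, rank score above 45, floors 50 and 25 (some results past the limit were not filed as active); inactive = the rest.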
# Assay: activators of LNCaP cell differentiation, retest, confirmation, side scatter shift, flow cytometry (AID 1069);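 note: LNCaP human prostate cancer cells in low-serum medium with charcoal-stripped FBS; percent of cells with raised granularity gated so DMSO controls show 10%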
# Conditions: 4 d, at 100 µM, stronger effect = higher value
row,SMILES,side scatter shift
1,Cc1cc(NC(=O)CSc2nnc(C3CC3)n2C)no1,11.6% (inactive)
2,Nc1cccc2cnccc12,4.1% (inactive)
3,COc1ccc(C)cc1NC(=O)CCC(=O)Nc1ccc2nc(N3CCN(C)CC3)cc(C)c2c1,10.5% (inactive)
4,CCOC(=O)C1CCCN(C(=O)Cn2cccc2C(=O)c2ccccc2)C1 (centres undefined),6% (inactive)
5,CCn1c(=O)cc(SCC(=O)NCCCN2CCN(c3ccc(F)cc3)CC2)c2ccccc21,14.3% (inactive)
6,CCCCOC(=O)CSc1nc2c(cc1C#N)C(=O)CC(C)(C)C2,16.3% (inactive)
7,CCC(C(=O)Nc1ccccc1OC)n1c(C(=O)OC)cc2ccsc21 (centres undefined),12.2% (inactive)
8,CCCCOC(=O)Nc1cc(C(=O)OC)ccc1C(=O)OC,21% (inactive)
9,Cn1nc(-c2ccc(Cl)cc2)c2cc(C(=O)NCCCN3CCOCC3)sc21,63.6% (active)
10,O=C(Nc1ccc2oc(Cc3ccc(Cl)cc3)nc2c1)c1cccnc1,17.6% (inactive)
11,O=C(NCCCN1CCOCC1)c1cc2c(s1)CSC2,13.1% (inactive)
12,COc1ccc(-c2nc(CN3CCC(C(=O)N4CCc5ccccc54)CC3)c(C)o2)cc1OC,12.5% (inactive)
13,CCOC(=O)c1sc2ncnc(N3CCN(c4ccc(OC)cc4)CC3)c2c1C,25% (inactive)
14,COc1ccc(-c2ccc(-c3nnn(CC(C)=O)n3)cc2)cc1,11.7% (inactive)
15,Cc1cc(=O)oc(C)c1C(=O)NCCCN1CCN(c2ccc(F)cc2)CC1,8.5% (inactive)
16,COc1ccccc1NC(=O)c1nc[nH]c1C(=O)Nc1ccccc1OC,50.5% (inactive)
17,O=S(=O)(Nc1cccc2ncccc12)c1cccs1,14.3% (inactive)
18,CCOc1ccc(OCC)c(NC(=O)C2CCCN(S(=O)(=O)c3c(C)noc3C)C2)c1 (centres undefined),19.8% (inactive)
19,COc1ccc(-n2c(C)nc3c(cnn3-c3ccc(Cl)cc3)c2=O)cc1,4.4% (inactive)

row,SMILES,side scatter shift
1,COc1ccc(CCNC(=O)C2CCN(Cc3nc(-c4cccc(Cl)c4)oc3C)CC2)cc1OC,20% (inactive)
2,COc1cc2c(C(=O)NCCCN3CCN(c4cccc(Cl)c4)CC3)cn(C)c(=O)c2cc1OC,53.3% (inactive)
3,CCOC(=O)c1ccccc1NC(=O)Cn1c(-c2nonc2N)nc2ccccc21,30.6% (active)
4,Cc1oc(-c2ccc(Cl)cc2)nc1CN1CCCC(C(=O)NCc2cccnc2)C1 (centres undefined),25% (inactive)
5,Cc1cccc(-c2nc(CN3CCCC(C(=O)NC4CCC(C)CC4)C3)c(C)o2)c1 (centres undefined),40% (inactive)
6,COc1ccc(CC(=O)Nc2ccc(-c3nnc(-c4ccc(C)cc4)o3)cc2)cc1,33.3% (inactive)
7,CCc1nnc(NC(=O)CSc2nc3ccccc3s2)s1,5.7% (inactive)
8,CCn1c(C(=O)NCCCN2CCc3ccccc3C2)cc2sccc21,12.5% (inactive)
9,CCOC(=O)C1CCN(c2nc3ccccc3nc2C(C#N)C(=O)OCCOC)CC1 (centres undefined),11.8% (inactive)
10,CCN(CCNC(=O)C1CCN(Cc2nc(-c3cccc(Cl)c3)oc2C)CC1)c1ccccc1,66.7% (inactive)
11,Cc1nc(NCCNC(=O)c2ccco2)c2c(C)c(C)sc2n1,24.1% (inactive)
12,Cc1ccc2c(c1)c1c(n2CC(O)CNC(CO)(CO)CO)CCCC1 (centres undefined),34.3% (inactive)
13,CC1(C)CC(=O)c2cc(OCC(=O)NCCCN3CCN(c4ccc(F)cc4)CC3)ccc2O1,5.9% (inactive)
14,Oc1ccccc1CNc1nc2ccccc2n1CCN1CCCCC1,22.7% (inactive)
15,CCOC(=O)c1c(C)n(C)c2ccc(OCC(O)CNC(CC)CO)cc12 (centres undefined),58.6% (active)
16,CCN(CCCNS(=O)(=O)c1ccc2c(c1)oc(=O)n2C)c1cccc(C)c1,22.2% (inactive)
17,O=C(c1ccccc1)c1ccc(N2CCNCC2)cc1,63% (active)
18,CCOC(=O)N1CCC(=C2c3ccc(Cl)cc3CCc3cccnc32)CC1,28.6% (inactive)

# Same assay, conditions: 4 d, side scatter shift, at 10 µM, stronger effect = higher value
row,SMILES,side scatter shift [%]
1,Cc1cc(NC(=O)CSc2nnc(C3CC3)n2C)no1,9.3
2,Nc1cccc2cnccc12,6.95
3,COc1ccc(C)cc1NC(=O)CCC(=O)Nc1ccc2nc(N3CCN(C)CC3)cc(C)c2c1,13.4
4,CCOC(=O)C1CCCN(C(=O)Cn2cccc2C(=O)c2ccccc2)C1 (centres undefined),2.5
5,CCn1c(=O)cc(SCC(=O)NCCCN2CCN(c3ccc(F)cc3)CC2)c2ccccc21,21.6
6,CCCCOC(=O)CSc1nc2c(cc1C#N)C(=O)CC(C)(C)C2,5.85
7,CCC(C(=O)Nc1ccccc1OC)n1c(C(=O)OC)cc2ccsc21 (centres undefined),2.5
8,CCCCOC(=O)Nc1cc(C(=O)OC)ccc1C(=O)OC,1.25
9,Cn1nc(-c2ccc(Cl)cc2)c2cc(C(=O)NCCCN3CCOCC3)sc21,27.4
10,O=C(Nc1ccc2oc(Cc3ccc(Cl)cc3)nc2c1)c1cccnc1,6.7
11,O=C(NCCCN1CCOCC1)c1cc2c(s1)CSC2,9.2
12,COc1ccc(-c2nc(CN3CCC(C(=O)N4CCc5ccccc54)CC3)c(C)o2)cc1OC,2.7
13,CCOC(=O)c1sc2ncnc(N3CCN(c4ccc(OC)cc4)CC3)c2c1C,9.55
14,COc1ccc(-c2ccc(-c3nnn(CC(C)=O)n3)cc2)cc1,2.95
15,Cc1cc(=O)oc(C)c1C(=O)NCCCN1CCN(c2ccc(F)cc2)CC1,5.05
16,COc1ccccc1NC(=O)c1nc[nH]c1C(=O)Nc1ccccc1OC,5.65
17,O=S(=O)(Nc1cccc2ncccc12)c1cccs1,5.95
18,CCOc1ccc(OCC)c(NC(=O)C2CCCN(S(=O)(=O)c3c(C)noc3C)C2)c1 (centres undefined),2.05
19,COc1ccc(-n2c(C)nc3c(cnn3-c3ccc(Cl)cc3)c2=O)cc1,5.6

row,SMILES,side scatter shift [%]
1,COc1ccc(CCNC(=O)C2CCN(Cc3nc(-c4cccc(Cl)c4)oc3C)CC2)cc1OC,12.2
2,COc1cc2c(C(=O)NCCCN3CCN(c4cccc(Cl)c4)CC3)cn(C)c(=O)c2cc1OC,15.4
3,CCOC(=O)c1ccccc1NC(=O)Cn1c(-c2nonc2N)nc2ccccc21,27.1
4,Cc1oc(-c2ccc(Cl)cc2)nc1CN1CCCC(C(=O)NCc2cccnc2)C1 (centres undefined),7.2
5,Cc1cccc(-c2nc(CN3CCCC(C(=O)NC4CCC(C)CC4)C3)c(C)o2)c1 (centres undefined),5.9
6,COc1ccc(CC(=O)Nc2ccc(-c3nnc(-c4ccc(C)cc4)o3)cc2)cc1,6.65
7,CCc1nnc(NC(=O)CSc2nc3ccccc3s2)s1,5
8,CCn1c(C(=O)NCCCN2CCc3ccccc3C2)cc2sccc21,14.8
9,CCOC(=O)C1CCN(c2nc3ccccc3nc2C(C#N)C(=O)OCCOC)CC1 (centres undefined),3.1
10,CCN(CCNC(=O)C1CCN(Cc2nc(-c3cccc(Cl)c3)oc2C)CC1)c1ccccc1,31.2
11,Cc1nc(NCCNC(=O)c2ccco2)c2c(C)c(C)sc2n1,4.2
12,Cc1ccc2c(c1)c1c(n2CC(O)CNC(CO)(CO)CO)CCCC1 (centres undefined),12.4
13,CC1(C)CC(=O)c2cc(OCC(=O)NCCCN3CCN(c4ccc(F)cc4)CC3)ccc2O1,15.1
14,Oc1ccccc1CNc1nc2ccccc2n1CCN1CCCCC1,12.2
15,CCOC(=O)c1c(C)n(C)c2ccc(OCC(O)CNC(CC)CO)cc12 (centres undefined),3.3
16,CCN(CCCNS(=O)(=O)c1ccc2c(c1)oc(=O)n2C)c1cccc(C)c1,4.85
17,O=C(c1ccccc1)c1ccc(N2CCNCC2)cc1,7.95
18,CCOC(=O)N1CCC(=C2c3ccc(Cl)cc3CCc3cccnc32)CC1,6.25
